Where “and” joins values, the source holds several entries; their conditions need not be identical. Equal entries are not always repeated. Structures can show the parent of a compound that is named as a salt. Values without a mark were called inactive.
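Also: TDF is a line of transformed human dermal fibroblasts of mesenchymal origin.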

This assay has as its system TDF. The assay is described as follows: H1.0 immunofluorescence intensity relative to DMSO (% of DMSO); higher = stronger H1.0 induction, active = 120 or more. The following applies: concentration: 10 µM; 24 h. Summed up: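 Six fields per well were imaged at ×10 after the cells were fixed in 3.7% formaldehyde and stained with a rabbit anti-H1.0 antibody, an AlexaFluor 647 secondary and DAPI. The HCC1569 and TDF cells had been plated at 800 per well in 384-well plates (RPMI, 10% FBS) and treated in triplicate with compounds at 10 µM for 24 h at 37 °C. The values are the median of replicates of H1.0 nuclear intensity or cell number, as percent of the plate control. Smoothing for positional effects was applied to HCC1569 data.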
Consider `O=C(Nc1ccc(Oc2ccnc3[nH]ccc23)c(F)c1)c1cccn(-c2ccc(F)cc2)c1=O`, for which the H1.0 immunofluorescence intensity was 95.1.
Regarding `CCCCCC=CCC=CCC=CCCCCC(=O)O` [γ-Linolenic acid (18:3 n-6)], the H1.0 immunofluorescence intensity is 96.6.
The same measure for `CCCCCCCCC(O)C=CC=CC=CC(O)CCCC(=O)O` (centres undefined) [Leukotriene B3]: 98.7.
Take `Cc1nc(Nc2ncc(C(=O)Nc3c(C)cccc3Cl)s2)cc(N2CCN(CCO)CC2)n1` [Dasatinib]: the H1.0 immunofluorescence intensity is 107.
Regarding `O=C1NC(=O)C(c2cn(CCCn3ccnc3)c3ccccc23)=C1Nc1ccccc1` [PKCb Inhibitor], the H1.0 immunofluorescence intensity is 87.7.
As for `O=C(CCCN1CCC(O)(c2ccc(Cl)cc2)CC1)c1ccc(F)cc1` [Haloperidol], the H1.0 immunofluorescence intensity was 101.
With `CCCCCC(O)C=CC1C2CC(CO2)C1CC=CCCCC(=O)O` (centres undefined), the H1.0 immunofluorescence intensity was 93.7.
The same measure for `CC(C)(C)NCC(O)c1ccc(O)c(CO)c1` (centres undefined) [Salbutamol]: 95.9; for `NC1CONC1=O` [L-Cycloserine]: 94.5; for `CC(C)CCNC(C)C1CCC2C3CC=C4CC(O)CCC4(C)C3CCC12C` (centres undefined) [22-Azacholesterol]: 104.
Regarding `CNC(=C[N+](=O)[O-])NCCSCc1ccc(CN(C)C)o1.Cl` [Ranitidine hydrochloride], the H1.0 immunofluorescence intensity is 91.6.
In the case of `COc1ccc(-c2cc(=S)ss2)cc1` [Anethole-trithione], the H1.0 immunofluorescence intensity was 96.7.
Consider `CNC(=O)C1OC(n2cnc3c(NCc4cccc(I)c4)ncnc32)C(O)C1O` (centres undefined), for which the H1.0 immunofluorescence intensity was 87.4.
In the case of `COc1ccc2c(c1)c(CC(=O)Nc1ccc(NC(C)=O)cc1)c(C)n2C(=O)c1ccc(Cl)cc1` [N-(4-acetamidophenyl)indomethacinamide] it was 134 (active); in that of `CN1CCN(CC(=O)N2c3ccccc3C(=O)Nc3cccnc32)CC1.Cl.Cl` [Pirenzepine.2HCl], 90.5; in that of `CN1CCN(c2ccc3c(c2)NC(=C2C(=O)N=c4cccc(F)c4=C2N)N3)CC1`, 93.5.
`CCCCCC(O)C=CC1C(O)CC(O)C1CCCCCCC(=O)O` (centres undefined) [Prostaglandin F1a]: the H1.0 immunofluorescence intensity was 91.9.
Take `COc1cc2c(cc1O)CCC1C2CCC2(C)C(O)CCC12` (centres undefined) [2-methoxyestradiol]: the H1.0 immunofluorescence intensity was 156 (active).
Consider `CC(C)(C)c1ccc(S(=O)(=O)C=CC#N)cc1`, for which the H1.0 immunofluorescence intensity was 98.3.
In the case of `CCCCCC=CCC(O)C=CC=CCCC(=O)O` [Tetranor-12(R)-HETE], the H1.0 immunofluorescence intensity is 100.
`C#CCCCCCCCCCCCCCCCC(=O)O` [17-Octadecynoic acid]: the H1.0 immunofluorescence intensity was 92.5.
In the case of `CC12CCC(=O)C=C1CCC1C2C(O)CC2(C)C1CCC2(O)C(=O)COC(=O)CCC(=O)[O-].[Na+]` (centres undefined) [Hydrocortisone 21-hemisuccinate sodium] it was 82.6.
Regarding `OCc1c[nH]c2ccccc12` [Indole-3-carbinol], the H1.0 immunofluorescence intensity is 102.
Regarding `Cl.NC1C=CC=C(C(=O)O)C1` (centres undefined) [Gabaculine hydrochloride], the H1.0 immunofluorescence intensity is 102.
In the case of `CCCNC1CCc2nc(N)sc2C1` (centres undefined) [Pramipexole], the H1.0 immunofluorescence intensity is 94.4.
On to `COc1ccccc1N1CCN(CCN(C(=O)C2CCCCC2)c2ccccn2)CC1.O=C(O)C=CC(=O)O`, for which the H1.0 immunofluorescence intensity is 101.
For `CC(C(O)c1ccc(O)cc1)N1CCC(Cc2ccccc2)CC1` (centres undefined) [Ifenprodil tartrate], the H1.0 immunofluorescence intensity is 94.5.
`Nc1ncnc2n[nH]c(Nc3ccc(F)cc3)c12`: the H1.0 immunofluorescence intensity is 90.1.
`CCCCCCC(O)CC=CCCCCCCCC(=O)O` (centres undefined) [Ricinoleic acid]: the H1.0 immunofluorescence intensity was 97.7.
Take `Cc1ccc(NC(=O)c2cccc(N(C)C)c2)cc1NC(=O)c1ccc(O)cc1`: the H1.0 immunofluorescence intensity is 96.7 and 105.
Turning to `NCCC(O)(P(=O)([O-])O)P(=O)([O-])O.O.O.O.O.O.[Na+].[Na+]` [Pamidronate.2Na.5H2O], the H1.0 immunofluorescence intensity is 95.
Turning to `O=C(O)Cc1c[nH]c2ccc(O)cc12` [5-Hydroxyindolacetic acid], the H1.0 immunofluorescence intensity is 99.9.
For `CCCCc1oc2ccccc2c1C(=O)c1cc(I)c(OCCN(CC)CC)c(I)c1.Cl` [Amiodarone hydrochloride], the H1.0 immunofluorescence intensity is 98.9.
Regarding `COc1cc(C(=O)OCCC[NH+]2CCC[NH+](CCCOC(=O)c3cc(OC)c(OC)c(OC)c3)CC2)cc(OC)c1OC.[Cl-].[Cl-]` [Dilazep hydrochloride], the H1.0 immunofluorescence intensity was 108.

For the origin of these results see the supplement of paper PMC7156485.
